Measurements as given in PubChem BioAssay AID1788 (Vanderbilt High Throughput Screening Facility, 2009).
Unmarked numbers belong to inactive results. How the calls were made is not given here.

System: Calcium channel L-type (rat)
Assay: PubChem AID 1788
Conditions: MDS Pharma lead profiling panel, radioligand binding, benzothiazepine site, at 10 µM, active compounds read high

CCOC(=O)N1CCC(NCCNC(=O)c2ccccc2C)CC1
inhibition: -4%
